Source: PubChem BioAssay (NCI)
About 83,000 compounds went through this panel and 20% of them were active in at least one assay; those are over-represented in the sample as a whole.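 Assay: single dose, 48 h. Readout: percent growth (0 = no net growth; negative = cell death). Active: <10.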 Unmarked numbers belong to inactive results. Active and inactive are the calls of the source.

Tests used:
Assay in all cases: NCI-60 one-dose screen, 48 h (100 = growth as untreated, 0 = no growth, -100 = all killed)
Details in all cases: 10 µM unless noted
NCI-H23 lung = test system: NCI-H23 lung
NCI-H226 lung = test system: NCI-H226 lung
NCI-H322M lung = test system: NCI-H322M lung
HOP-62 NSCLC = test system: HOP-62 NSCLC
NCI-H460 lung = test system: NCI-H460 lung
HOP-92 NSCLC = test system: HOP-92 NSCLC
NCI-H522 lung = test system: NCI-H522 lung
A549/ATCC NSCLC = test system: A549/ATCC NSCLC
786-0 renal = test system: 786-0 renal
COLO 205 colon = test system: COLO 205 colon
DU-145 prostate = test system: DU-145 prostate
K-562 leukemia = test system: K-562 leukemia
MALME-3M melanoma = test system: MALME-3M melanoma
MDA-MB-231 breast = test system: MDA-MB-231 breast
RXF 393 renal = test system: RXF 393 renal
SF-268 CNS = test system: SF-268 CNS
SF-295 CNS = test system: SF-295 CNS
SF-539 CNS = test system: SF-539 CNS
UACC-257 melanoma = test system: UACC-257 melanoma
M14 melanoma = test system: M14 melanoma

Structure (SMILES)	growth (NCI-H23 lung)	growth (NCI-H226 lung)	growth (NCI-H322M lung)	growth (HOP-62 NSCLC)	growth (NCI-H460 lung)	growth (HOP-92 NSCLC)	growth (NCI-H522 lung)	growth (A549/ATCC NSCLC)	growth (786-0 renal)	growth (COLO 205 colon)	growth (DU-145 prostate)	growth (K-562 leukemia)	growth (MALME-3M melanoma)	growth (MDA-MB-231 breast)	growth (RXF 393 renal)	growth (SF-268 CNS)	growth (SF-295 CNS)	growth (SF-539 CNS)	growth (UACC-257 melanoma)	growth (M14 melanoma)
ClC(Cl)c1nc(-c2cccnc2)n2nc(-c3ccccc3)cc2n1	-39.3% (active)	66.2%	46.2%	5.17% (active)	-32.5% (active)	-0.78% (active)	-20.3% (active)	-16.8% (active)	82.3%	-52.6% (active)	-21.7% (active)	6.07% (active)	-4.43% (active)	17.3%	-51% (active)	23%	0.57% (active)	60.8%	96.4%	71%
CCNc1nc(S(=O)(=O)CC)nc2ccccc12	103%	102%	104%	96.1%	101%	104%	81.8%	105%	101%	114%	103%	85.2%	83.3%	102%	107%	92.3%	105%	88.3%	85.5%	96.8%
COc1cc(C2NN=C3c4ccccc4CCC32)cc(OC)c1OC (stereo not given)	73.4%	62.6%	88%	82.3%	91.3%	62.4%	81.2%	42%	93.9%	89.3%	92.5%	42.8%	48.6%	48.4%	87.2%	84%	102%	85.4%	-36.4% (active)	
COc1cc(/C=C/C(=O)c2c(C)nc3ccccc3c2C)ccc1OCCCCOc1cc2c(cc1OC)C(=O)N1CCC[C@H]1C=N2	-34.9% (active)	-80.9% (active)	-62.7% (active)	-49% (active)	-93.3% (active)	-49.1% (active)	-32.2% (active)	-52.6% (active)	-88.1% (active)	-100% (active)	-100% (active)	-55.5% (active)	-81.3% (active)	-65.9% (active)	-92.6% (active)	-35.6% (active)	-48.9% (active)	-90.6% (active)	-88% (active)	
Cc1csc(NC(c2ccccc2)c2c(C)nc3ccccn23)n1 (stereo not given)	95.6%	94.8%	104%	95.4%	102%	68.4%	95.3%	99.1%	100%	106%	110%	88.1%	97.2%	96.8%	122%	103%	87.1%	101%	94.8%	95.3%
COc1ccncc1S(=O)(=O)NC(=O)Nc1ccc(Cl)c(Cl)c1	89%	92.5%	95%	83.9%	104%	80.7%	82.5%	44.5%	94.2%	105%	109%	77.5%	90.1%	100%	79.3%	91%	85.4%	107%	-32.8% (active)	
CCOC(=O)c1c(NS(=O)(=O)c2ccc(C)cc2)sc2c1CCC1(C2)OCCO1	94.2%	85.8%	99.8%	90.7%	100%	77.1%	79.6%	103%	99.3%	115%	114%	89.5%	114%	99.7%	103%	93.6%	93.1%	93.7%	96.2%	104%
O=C1NN(C(=O)c2ccc(Cl)cc2)C(c2ccccc2)=N/C1=C\c1cn(-c2ccccc2)nc1-c1ccccc1	89.6%	106%	94.7%	90.3%	99.5%	94.6%	85%	88%	90.7%	109%	103%	99.2%	77.7%	92%	89.9%	94.8%	73.8%	94.1%	92.8%	83.4%
CCCCCc1cc[n+](CC(=O)c2ccc([N+](=O)[O-])cc2)cc1	69.6%	96.5%	107%	79.8%	49.6%	51.7%	45.7%	78.9%	96.5%	-5.18% (active)	79.2%	34.7%	85.2%	70%	97.6%	87.3%	95.2%	96.9%	35.6%	
O=c1[nH]c(NCc2ccccc2)nc2nc(Nc3ccc(NC(=S)Nc4ccccc4)cc3)nc(-c3ccc(O)cc3O)c12	99.4%	89.6%	140%	105%	109%	89.5%	54.2%	41.6%	104%	110%	116%	63.3%	103%	90.2%	81.4%	96%	147%	108%	39.7%	
CN(C)CCN1C(=O)c2ccc3c4c(ccc(c24)C1=O)C(=O)N(CCN=C=S)C3=O	-61.7% (active)	-94.7% (active)	-94.1% (active)	-96.3% (active)	-43.5% (active)	-79.5% (active)	-93.8% (active)	-52.8% (active)	-81.3% (active)	-87.9% (active)	-97.1% (active)	-29.7% (active)	-63.7% (active)	-84.5% (active)	-98.5% (active)	-89% (active)	-71.7% (active)	-81.7% (active)	-95.3% (active)	-77.5% (active)
Cc1csc(NC(c2ccc(Br)cc2)c2c(C)nc3ccccn23)n1 (stereo not given)	84%	81.6%	84.9%	92.8%	98.4%	42.9%	89.3%	87.6%	90.4%	90.2%	107%	79.9%	88.4%	84%	112%	92.2%	74.7%	101%	76.1%	90.6%
Cc1cc(N/N=C/c2nc(-c3ccc(Br)cc3)oc2C)c2cc(Br)ccc2n1	103%	113%	82.8%	105%	-13.1% (active)	78.8%	48%	32.8%	29.2%	99.7%	34.6%	-29.2% (active)	17.4%	55.9%	92.8%	75.1%	96.7%	89%	95.8%	57.5%
Cc1cc(N/N=C/c2nc(-c3ccccc3)oc2C)c2cc(Br)ccc2n1	88.6%	88.3%	94.3%	87.5%	73.6%	71.9%	80.6%	87%	86.7%	85.6%	91.3%	21.9%	95.2%	53.5%	102%	95%	95%	75.2%	102%	91.6%
FC(F)(F)c1ccccc1-c1cn2c(ccc3ccccc32)n1	85.3%	77.5%	96.1%	60.4%	85.3%	79.9%	49%	80%	94.9%	102%	104%	29.8%	65.1%	69.5%	84.4%	90.3%	62.1%	78.6%	70.3%	60.3%
CC(C)c1ccc2occ(C=C3C(=O)NC(=O)NC3=O)c(=O)c2c1	97.5%	106%	116%	101%	102%	63%	88.7%	100%	91.6%	117%	109%	72.7%	93.7%	98.9%	87.4%	89.3%	119%	121%	96.1%	91.3%
